From PubChem
Sfp inh – blocks B. subtilis Sfp PPTase activity; actives 3.5% (n = 310,000); Biochemical Sfp PPTase activity, qHTS; Potency, µM, without a hit: largest response in the series, negative = inhibition, hits mostly inhibitors; Q9F4F7;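 further: the enzyme is Sfp with the accession as filed and its product quenches rhodamine fluorescence; 0% = enzyme reaction without inhibitor and -100% = no enzyme wells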
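Fluorescence-quenching assay with 15 nM Sfp, 5 uM rhodamine-CoA and 12.5 uM BHQ-2-labelled ybbR peptide in pH 7.6 Hepes/MgCl2 buffer. Enzyme was pre-incubated with compound for 15 min at room temperature. Rate was taken from the 30-min fluorescence change (525/598 nm).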
G9a inh – G9a (human) methyltransferase inhibition | G9a H3K9 monomethylation, AlphaScreen, 2 h | actives 8.8% (n = 350,000) | Potency, µM (titrated, usually from 102 µM), for the others: top-dose activity, negative = inhibition, hits mostly inhibitors | AID 504332; further: on the % scale 0 is the no-effect control and ±100 the full control effect; nearly all actives have a fitted effect of over 75% in size
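AlphaScreen read-out: biotin-H3K9 peptide (500 nM) methylation by 20 nM enzyme with 20 uM SAM, 2 h at room temperature after 15 min compound preincubation; anti-monomethyl H3K9 antibody plus donor/acceptor beads, 10 min dark.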
JMJD2A Tudor inh – inhibitors of human JMJD2A Tudor domain; O75164; AlphaScreen JMJD2A-Tudor / H3K4me3 peptide binding; Potency, µM (titrated, usually from 114 µM), without a hit: top-dose activity change, negative = inhibition, usual class: inhibitors; actives 4.4% (n = 390,000); AID 504339; further: on the % scale 0 is the no-effect control and ±100 the full control effect; nearly all actives have a fitted effect of over 50% in size
L3MBTL1 block – L3MBTL1 (human) inhibition | Q9Y468 | AlphaScreen L3MBTL1–H3K9me1 peptide binding | actives 0.66% (n = 230,000) | Potency, µM (highest dose often 57.1 µM), for inactives: top-dose activity, negative = inhibition, hits mostly inhibitors; further: on the % scale 0 is the no-effect control and ±100 the full control effect; nearly all actives have a fitted effect of over 60% in size
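L3MBTL1 50 nM + b-AHA-H3(1-15)K9me1 75 nM, 30 min RT; compound added, 30 min RT; streptavidin donor/Ni-chelate acceptor beads 10 ug/mL each final, 30 min RT dark; AlphaScreen read.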
HP1b binding inh – blocks HP1-beta chromodomain binding to methylated histone tails; P83916; AlphaScreen HP1-beta / biotin-H3K9me3 peptide binding; Potency, µM (highest dose often 114 µM), without a hit: at the top dose activity change, negative = inhibition, hits mostly inhibitors; actives 0.56% (n = 390,000); AID 540317; further: nearly all actives have a fitted effect of over 70% in size
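Compound inhibition of the preformed complex between 50 nM HP1-beta and 50 nM biotinylated H3K9me3 peptide was read by AlphaScreen. Buffer was PBS pH 7.4 with 0.01% Tween-20. Incubations ran 30 min at room temperature, with 10 ug/mL donor/acceptor beads.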
BAZ2B inh – BAZ2B (human) inhibition | Q9UIF8 | AlphaScreen BAZ2B-H3K14Ac peptide displacement | Potency, µM (highest dose often 114 µM), for the others: at the highest dose activity change, negative = inhibition, actives largely listed as inhibitors | actives 4.4% (n = 360,000); further: on the % scale 0 is the no-effect control and ±100 the full control effect; nearly all actives have a fitted effect of over 60% in size
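Compounds, titrated to a top concentration of 110 uM, were incubated 30 min at room temperature with preformed BAZ2B/acetyl-K14 H3 peptide complex (50 nM each). Proximity signal was measured by AlphaScreen after 20 min with beads.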
Starred values were filed as active, the others as inactive; ! = not confirmed by another sample; [ ] = another dose, or the depositor's remark. Rows were chosen to be rich in hits. Some 12% of all compounds tested hit in one or more screens of this group. The call rests on the fitted dose curve; in most records, active means well fitted curve in the direction sought with a large enough effect; inconclusive means small, poorly fitted or top-dose-only effect, or another doubt; inactive means no such curve, though single readings can be large; an effect the other way counts as inactive or inconclusive. Potency means the concentration at half of the fitted maximal effect.

What do the screens show for `Cc1ccc(CNC(=O)[C@@H]2C[C@H]2[C@@H](NP(=O)(c2ccccc2)c2ccccc2)c2ccccc2)o1`?
Sfp inh: 50µM*

What do the screens show for `Nc1c(N=O)c(=O)[nH]c(=O)n1-c1ccccc1`?
JMJD2A Tudor inh: 50µM*; HP1b binding inh: -17%

Results for COC(=O)c1ccc2nc(NC(=O)C3CC3)sc2c1 ?
Sfp inh: -12%; G9a inh: 6%; JMJD2A Tudor inh: -9%; HP1b binding inh: 13%[57 µM]; BAZ2B inh: -20%

What do the screens show for `CN[C@H](CC(=O)O)C(=O)O`?
Sfp inh: 100µM*; G9a inh: 22µM*!; JMJD2A Tudor inh: 22µM*; HP1b binding inh: -20%

How did CC(=O)OC[C@@H]1O[C@@H](O/N=C2/C[C@@H](O)[C@@H](O)[C@@H]3[C@@H]4C(=O)N(C5CCCCC5)C(=O)[C@H]4CC[C@@H]23)[C@H](OC(C)=O)[C@H](OC(C)=O)[C@@H]1OC(C)=O do in these assays?
Sfp inh: 2%

How did Cc1cccc(CNC(=O)CS(=O)(=O)c2cccc3nsnc23)c1 do in these assays?
G9a inh: 30%[59 µM]; JMJD2A Tudor inh: -30%; HP1b binding inh: 12%[57 µM]; BAZ2B inh: -1%

How did CCn1c(C)cc(/C=C2/SC(=S)N(CC(=O)O)C2=O)c1C do in these assays?
Sfp inh: -6%; G9a inh: 50µM*; JMJD2A Tudor inh: -31%; L3MBTL1 block: -11%; HP1b binding inh: 1%; BAZ2B inh: -32%

How did Cc1ccc(CSc2nc(=O)c3c(C)cc(C)nc3n2C2CC2)cc1 do in these assays?
G9a inh: 4%[59 µM]; JMJD2A Tudor inh: -17%; HP1b binding inh: 38%[57 µM]; BAZ2B inh: 18%

Results for Cc1cccc(-n2c3nc(=O)[nH]c(=O)c-3cc3ccc(Cl)cc32)c1C ?
G9a inh: -1%[59 µM]; JMJD2A Tudor inh: -12%; HP1b binding inh: 20%

What do the screens show for `COc1ccc(-c2nnc3ccc(SCC(=O)N4CCOCC4)nn23)cc1`?
Sfp inh: -1%; G9a inh: 22µM*; JMJD2A Tudor inh: -8%; L3MBTL1 block: -11%; HP1b binding inh: 37%; BAZ2B inh: 4%

Results for C[C@H](NC(=O)OC(C)(C)C)c1nnc(SCC(=O)c2ccc(Cl)cc2)o1 ?
Sfp inh: 1%; G9a inh: -39%; JMJD2A Tudor inh: -11%; L3MBTL1 block: -1%; HP1b binding inh: 26%; BAZ2B inh: -5%

How did CCN(CC)C(=O)CSc1nnc(-c2ccco2)n1N do in these assays?
Sfp inh: 12%; G9a inh: -2%[12.7 µM]; JMJD2A Tudor inh: 37%; L3MBTL1 block: 3%; HP1b binding inh: 35%; BAZ2B inh: -5%

What do the screens show for `Cc1nc(S/C(=C/c2ccc(-c3cc(Cl)ccc3C)o2)C(=O)O)n[nH]1`?
Sfp inh: inconclusive; JMJD2A Tudor inh: 45µM*; L3MBTL1 block: 3%; HP1b binding inh: 13%; BAZ2B inh: -33%

How did COc1cc(Cl)c(C)cc1Nc1c2c(nc3ccccc13)CCC2 do in these assays?
G9a inh: -30%[59 µM]; JMJD2A Tudor inh: -27%; HP1b binding inh: 13%; BAZ2B inh: -17%

How did CC1(C)Cc2c(c(-c3ccco3)nc3sc4c(NCC5CCCO5)ncnc4c23)CO1 (stereo not given) do in these assays?
Sfp inh: 20µM*; G9a inh: -19%[59 µM]; JMJD2A Tudor inh: inconclusive; L3MBTL1 block: inconclusive; HP1b binding inh: 4%; BAZ2B inh: 5%

What do the screens show for `O=C1C=CC(=O)N1c1ccccc1N1C(=O)C=CC1=O`?
JMJD2A Tudor inh: 2.8µM*; HP1b binding inh: 2.8µM*

Results for COc1cc(-c2cc(OC)c3c(C)oc(C)c3c(=O)c2)ccc1OC(=O)c1ccccc1C ?
G9a inh: inconclusive; JMJD2A Tudor inh: inconclusive; HP1b binding inh: 4%; BAZ2B inh: -39%
